The panel holds about 79,000 compounds, 15% with a hit somewhere; the sample as a whole holds those more often. Activity calls are given as the source filed them. No stated cut-off is given here; in the data, active means growth inhibition above about 70%; inactive means the rest.
Legend:
[1] = NCI Yeast Anticancer Drug Screen. Data for the rad50 strain (AID 155);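 further: 0% = growth of vehicle-only cultures of the same strain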; conditions: S. cerevisiae rad50 strain growth inhibition; at 50.0 µM; hits give high values
How it was run: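 Yeast carrying a defined DNA repair defect were exposed to test compounds, and growth was compared with vehicle-treated controls to give percent inhibition.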

[2] = NCI Yeast Anticancer Drug Screen. Data for the mec2-1 strain (AID 157); conditions: S. cerevisiae mec2-1 strain, at 50.0 µM, hits give high values
How it was run: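 Strain: mec2-1 (DNA repair/cell cycle alteration). Compound exposure, then growth measured; inhibition expressed relative to vehicle.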

[3] = NCI Yeast Anticancer Drug Screen. Data for the sgs1 mgt1 strain (AID 161);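 further: 0% = growth of cultures given vehicle only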; conditions: S. cerevisiae sgs1 mgt1 strain, at 50.0 µM, hits give high values
How it was run: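 Read-out: growth inhibition vs vehicle controls. Cells: mutant yeast strain deficient in DNA damage repair.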

[4] = NCI Yeast Anticancer Drug Screen. Data for the cln2 rad14 strain (AID 165);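 further: 0% = growth equal to vehicle treated cultures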; conditions: S. cerevisiae cln2 rad14 strain, at 50.0 µM, hits give high values
How it was run: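 Compounds are applied to the cln2 rad14 yeast strain, and growth is then compared with that of vehicle-treated cultures to give inhibition.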

[5] = NCI Yeast Anticancer Drug Screen. Data for the bub3 strain (AID 167); conditions: S. cerevisiae bub3 mutant strain, at 50.0 µM, hits give high values
How it was run: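 Compounds were applied to a genetically altered yeast strain carrying a cell-cycle control defect. Growth inhibition was scored against vehicle-treated controls.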

[6] = NCI Yeast Anticancer Drug Screen. Data for the mlh1 rad18 strain (AID 175); conditions: S. cerevisiae mlh1 rad18 strain growth inhibition; at 50.0 µM; hits give high values
How it was run: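 Read-out is yeast growth inhibition, calculated against vehicle-only controls. The compound was applied to a strain engineered with DNA damage repair alterations.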

Measured: growth inhibition

O=[N+]([O-])c1ccccc1C=Nc1ccccc1O
active: [5] 75%
inactive: [1] 56.4% | [2] 44.5% | [3] 52.8% | [4] 24.9% | [6] 66%

CC(=O)OCc1ccc(Cl)cc1Cl
inactive: [1] 3.65% | [2] -2.9% | [3] 7.25% | [4] 7.4% | [5] -33.4% | [6] -12.2%

COC1=C(N(C)C)C(=O)c2ccccc2C1=O
inactive: [1] 21.4% | [2] 0.55% | [3] 11.4% | [4] 7.3% | [5] -15.3% | [6] 4.55%

CSc1ccc(NC(=O)Nc2cccc(F)c2)cc1
inactive: [1] -2.15% | [2] 11.9% | [3] 27.2% | [4] -18.5% | [5] 42.5% | [6] 35.6%

NC(=O)N/N=C(\CCC(=O)N(Cc1ccccc1)Cc1ccccc1)CC(=O)c1ccc(F)cc1
inactive: [1] -1.5% | [2] 10.8% | [3] -30.9% | [4] 18.8% | [5] -7.9% | [6] -14.9%

COc1ccccc1NC(=O)C(=O)C1C(=O)Nc2ccccc2S1=O (stereo unspecified)
inactive: [1] -14.3% | [2] -21.1% | [3] -44.6% | [4] 2.45% | [5] -41% | [6] -45.5%

O=C(OCC1OC(OCc2ccccc2)C(OC(=O)c2ccccc2)C1OC(=O)c1ccccc1)c1ccccc1 (stereo unspecified)
inactive: [1] -10.2% | [2] -6.1% | [3] -2.4% | [4] -3% | [5] -13.5% | [6] -24.1%

CCOC(=O)C(=O)Nc1cccc(NC(=O)C(=O)OCC)n1
inactive: [1] 2.5% | [2] -21.6% | [3] -19.1% | [4] 4.4% | [5] -13.8% | [6] -6.05%

CN(C)C(=O)Nc1ccc(C#N)cc1
inactive: [1] 10.1% | [2] 2.3% | [3] -13.3% | [4] -25.1% | [5] -5.15% | [6] -8.2%

COC(=O)N/C(C)=N/OCc1ccccc1
inactive: [1] 1.2% | [2] 0.6% | [3] 4.3% | [4] 8.8% | [5] 15% | [6] -11.7%

COc1cc([N+](=O)[O-])ccc1C(=O)NC(CCC(=O)O)C(=O)O (stereo unspecified)
inactive: [1] -12.6% | [2] -19.9% | [3] 19.1% | [4] -20.4% | [5] 28.6% | [6] -22.1%

O=C1NCC(C2CC2)(C2CC2)O1
inactive: [1] 8.85% | [2] -16.9% | [3] -5.7% | [4] -34% | [5] 8.7% | [6] -21%

CSc1ccc(NC(=O)Nc2cccc(C)c2C)cc1
inactive: [1] 1.75% | [2] 27.1% | [3] 27.8% | [4] -7.2% | [5] 27.6% | [6] 15.3%

O=c1[nH]nc(SCc2ccccc2)c2nncn12
inactive: [1] 2.45% | [2] 3.1% | [3] 6.35% | [4] 23.4% | [5] 6.55% | [6] 20.1%

CNC(=O)Nc1ccccc1
inactive: [1] 27.4% | [2] -0.55% | [3] -12.1% | [4] 16.9% | [5] -21.9% | [6] 7.6%

O=C(Nc1ccccc1)SC1CCCCC1
inactive: [1] -4.6% | [2] 4.95% | [3] -8.7% | [4] -21.1% | [5] 3.8% | [6] -1.9%

COc1cc(CCC(=O)NS(=O)(=O)c2ccccc2)cc(OC)c1OC
inactive: [1] 4.2% | [2] 1.9% | [3] -6.75% | [4] -2.85% | [5] -3.85% | [6] 10.2%

Nc1cccc(Cl)c1C(=O)O
inactive: [1] -28.1% | [2] -30.2% | [3] -10.8% | [4] -11.7% | [5] -25.8% | [6] -19.2%

CCCOc1ccccc1C(=O)N1CCOCC1
inactive: [1] 25% | [2] -0.25% | [3] 7.8% | [4] 16.1% | [5] 8.8% | [6] 15.8%

CC(C)(C)C(=O)Cn1nnnc1C(=O)C(C)(C)C
inactive: [1] -10.7% | [2] -35.5% | [3] -15.8% | [4] -36.9% | [5] -5.85% | [6] -19.4%

Cc1ccc2[nH]c(=S)[nH]c(=S)c2c1
inactive: [1] 19.9% | [2] 5% | [3] 13.2% | [4] -19.8% | [5] -33.2% | [6] 36%
